A collection of fitness landscapes (doi:10.1016/j.celrep.2020.107928)
The full ranking holds about 81,000 sequences; the median of “one-hybrid fitness for binding NBS DNA” is about -0.1, and the highest 2% start at about 0.36. Many of the other results were omitted from the sample, so the highest values are more common in it than they were.

B1: Caulobacter ParB omega fusion; a variant is named by its letters at X, in order, B8GW30 (parent)
chain: MESVVVGEPGMSEGRRGLGRGLSALLGEVDAAPAQAPGEQLGGSREAPIEILQRNPDQPRRTFREEDLEDLSNSIREKGVLQPILVRPSPDTAGEYQIVAGERAWRAAQRAGLKTVPIMVRELDDLAVLEIGIIENVQRADLNVLEEALSYKVLMEKFERTQENIAQTIGKSXSHVANXMRLLXLPDEVQSYLVSGELTAXHARAIAAAADPVALAKQIIEGGLSVRETEALARKAPNLSAGKSKGGRPPRVKDTDTQALESDLSSVLGLDVSIDHRGSTGTLTITYATLEQLDDLCNRLTRGI

Variants of: B1
Assay: one-hybrid fitness for binding NBS DNA (the Noc-binding site; scaled: cognate 1, non-cognate 0); higher = stronger binding
Conditions: with NBS DNA site
Procedure, shortened: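 Caulobacter ParB libraries with four specificity codons randomised were screened by bacterial one-hybrid selection in the E. coli USO strain, using a HIS3 reporter whose site lies 19 bp from the promoter. Selection ran for 48 hours at 37°C on M9 lacking histidine, with 0.1 mM IPTG and 5 mM 3-AT. Plasmids were Illumina-sequenced before and after selection, three replicate libraries were pooled, and variants with under 10 reads were dropped. Fitness is the log change in each variant's read ratio to wild type, rescaled against the cognate and non-cognate sites.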

Row | Variant | one-hybrid fitness for binding NBS DNA
1 | LGTW | ≤ 0.2
2 | DDVR | ≤ 0.2
3 | LTIS | ≤ 0.2
4 | VYRA | ≤ 0.2
5 | IHWG | ≤ 0.2
6 | RKQT | 0.606
7 | RKRT | 0.676
8 | RSLT | 0.292
9 | RKQP | ≤ 0.2
10 | RKCM | ≤ 0.2
11 | RKRQ | 0.246
12 | RCLT | 0.436
13 | RKCQ | ≤ 0.2
14 | RKRG | 0.238
15 | RKQH | ≤ 0.2
16 | RKCT | 0.583
17 | RPLT | ≤ 0.2
18 | YFSE | ≤ 0.2
19 | GPRA | ≤ 0.2
20 | PFTR | ≤ 0.2
21 | YKRA | ≤ 0.2
22 | NSHG | ≤ 0.2
23 | NIIS | ≤ 0.2
24 | GQRS | ≤ 0.2
25 | NYVI | ≤ 0.2

Row | Variant | one-hybrid fitness for binding NBS DNA
26 | EAFS | ≤ 0.2
27 | LCHL | ≤ 0.2
28 | RTLY | ≤ 0.2
29 | RTLP | ≤ 0.2
30 | RFWT | ≤ 0.2
31 | RKNG | ≤ 0.2
32 | RKWT | 0.456
33 | RKGM | 0.218
34 | RKGQ | ≤ 0.2
35 | RIWT | 0.279
36 | RKNQ | ≤ 0.2
37 | RKNT | 0.698
38 | RTLT | 0.461
39 | RKGT | 0.649
40 | RNGC | ≤ 0.2
41 | RYHW | ≤ 0.2
42 | PRPF | ≤ 0.2
43 | RYAS | 0.342
44 | NTFG | ≤ 0.2
45 | PTNR | ≤ 0.2
46 | VRMT | ≤ 0.2
47 | RKST | 0.639
48 | RKDF | ≤ 0.2
49 | RKLK | ≤ 0.2
50 | RKLY | ≤ 0.2

Row | Variant | one-hybrid fitness for binding NBS DNA
51 | RKLT | 0.579
52 | RKIT | 0.361
53 | RKSC | 0.273
54 | RKDT | 0.498
55 | RKSF | ≤ 0.2
56 | RKYT | 0.643
57 | RKPT | 0.236
58 | IDAR | ≤ 0.2
59 | TMSR | ≤ 0.2
60 | SFKS | ≤ 0.2
61 | WVLY | ≤ 0.2
62 | SIAR | ≤ 0.2
63 | RKVI | ≤ 0.2
64 | KPTD | ≤ 0.2
65 | SPSM | ≤ 0.2
66 | RVWC | ≤ 0.2
67 | RSWT | 0.215
68 | RKHT | 0.645
69 | RCWT | 0.418
70 | RKHH | 0.245
71 | RKHP | ≤ 0.2
72 | RPWT | ≤ 0.2
73 | NLDC | ≤ 0.2
74 | PTPS | ≤ 0.2
75 | QRQH | 0.544

Row | Variant | one-hybrid fitness for binding NBS DNA
76 | QREQ | ≤ 0.2
77 | QCQH | 0.222
78 | QRQM | 0.395
79 | QRQN | 0.402
80 | QRQF | 0.323
81 | QHQH | ≤ 0.2
82 | QLQQ | ≤ 0.2
83 | QCQM | ≤ 0.2
84 | QRQC | 0.362
85 | QRQQ | 0.397
86 | QSQM | ≤ 0.2
87 | WQMR | ≤ 0.2
88 | TQQR | ≤ 0.2
89 | EVHL | ≤ 0.2
90 | DGGN | ≤ 0.2
91 | RFYH | ≤ 0.2
92 | ATCR | ≤ 0.2
93 | LYYL | ≤ 0.2
94 | KGWY | ≤ 0.2
95 | YQPD | ≤ 0.2
96 | QRQD | 0.228
97 | QRQP | 0.222
98 | QRQS | 0.688
